Rows were chosen to be rich in hits. Some 0.93% of all compounds tested hit in one or more screens of this group.
PLK1 PBD inh: Plk1 (human) PBD binding inhibition; P53350; Plk1 PBD phosphopeptide binding, fluorescence polarization; inhibition, %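 (tested at about 20 µM)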; actives 0.13% (n = 97,000); AID 693; in the data active = inhibition above about 34%, passing the limit was not always enough
Target sequence (P53350 whole entry, looked up): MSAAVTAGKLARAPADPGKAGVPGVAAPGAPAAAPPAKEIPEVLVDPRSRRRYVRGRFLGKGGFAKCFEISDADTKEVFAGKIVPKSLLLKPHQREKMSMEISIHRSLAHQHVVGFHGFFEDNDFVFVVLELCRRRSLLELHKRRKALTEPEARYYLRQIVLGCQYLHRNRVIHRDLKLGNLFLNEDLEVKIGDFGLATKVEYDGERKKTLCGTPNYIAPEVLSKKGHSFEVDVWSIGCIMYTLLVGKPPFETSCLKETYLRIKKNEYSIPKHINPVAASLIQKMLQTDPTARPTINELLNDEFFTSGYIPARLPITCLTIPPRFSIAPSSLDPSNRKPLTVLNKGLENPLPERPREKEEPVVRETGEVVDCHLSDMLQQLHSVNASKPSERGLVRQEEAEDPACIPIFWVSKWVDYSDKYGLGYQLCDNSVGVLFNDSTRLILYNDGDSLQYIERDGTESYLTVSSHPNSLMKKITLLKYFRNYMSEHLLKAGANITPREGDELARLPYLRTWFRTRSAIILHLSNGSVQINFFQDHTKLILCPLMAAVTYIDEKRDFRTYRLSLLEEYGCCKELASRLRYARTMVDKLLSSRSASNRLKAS
PTPN22 inh 2: LYP (human) phosphatase inhibition | Q9Y2R2 | recombinant LYP catalytic domain, DiFMUP fluorescence | inhibition, % at 2 µM | actives 0.21% (n = 96,000) | AID 640;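 active = inhibition at 2 µM at or above a set limit, the screen mean plus 3 SD, cut at about 24% in these data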;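 note: 0% = DMSO with enzyme and 100% = enzyme fully blocked by orthovanadate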
PTPN22 act: LYP (human) phosphatase activation. recombinant LYP, DiFMUP fluorescence; 0 = plate median, 100 = signal doubled. activation, % at 2 µM. actives 0.11% (n = 96,000);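 active = activation at 2 µM above a set limit, the mean plus 5 SD, cut at about 37% in these data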
PLK1 kinase inh: PLK1 (human) kinase inhibition; recombinant PLK1 kinase, TR-FRET peptide phosphorylation; actives 0.53% (n = 97,000); inhibition, % at 10 µM; AID 619;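 active = inhibition of 50% or more in the single-concentration screen; inactive = inhibition below 50%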;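 note: 0% = DMSO max control and 100% = H-89 dihydrochloride min control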
An asterisk follows results filed as active; . = no result shown.

SMILES	PLK1 PBD inh	PTPN22 inh 2	PTPN22 act	PLK1 kinase inh
Cc1c(Cl)cccc1N1CC(C(=O)Nc2nccs2)CC1=O (centres undefined)	-4.7	-0.3	-1.6	53.4*
CCOC(=O)C1CCC2(CC1)C(C#N)=C(N)Oc1n[nH]c(C)c12 (centres undefined)	-14.4	-6.1	6.8	69.9*
O=C(O)CSc1ncnc2nc[nH]c12	-0.5	-7.8	5.1	33.1
CC(NC(=O)c1cccs1)C(c1cccs1)N1CCOCC1 (centres undefined)	-20.8	5.1	-3.5	-8.9
O=C(N/N=C/c1ccncc1)c1cc([N+](=O)[O-])cc([N+](=O)[O-])c1O	-25.3	45.9*	-43.7	8.5
COc1ccc(-c2nc(CN3CCC(C(=O)N4CCc5ccccc54)CC3)c(C)o2)cc1OC	-10.2	.	.	61.0*
CC1(C)CC(=O)C=C(Nc2ccc(S(N)(=O)=O)cc2)C1	-5.8	12.2	-9.8	-12.0
COc1ccc(S(=O)(=O)CC(O)CN2CCCC2=O)cc1 (centres undefined)	3.7	-3.2	5.6	-7.0
CCOc1ccccc1NC(=O)CN(c1ccc(C)cc1)S(=O)(=O)c1c(C)noc1C	5.5	26.8*	-23.8	-18.8
CN(C)c1ccc(/C=N/N=C2/NC(=O)/C(=C/c3ccc([N+](=O)[O-])cc3)S2)cc1	-14.4	24.7*	-22.6	-8.8
Cc1nc(S/C(=C/c2ccc(-c3cccc(Cl)c3)o2)C(=O)O)n[nH]1	7.8	24.4*	-20.8	-14.5
CC1CN(Cc2nc3c(c(=O)[nH]c(=O)n3C)n2CC(N)=O)CC(C)O1 (centres undefined)	7.5	-3.6	3.7	51.1*
O=C(Cn1ncc2c3ccccc3n(Cc3ccc(F)cc3)c2c1=O)N1CCN(c2ncccn2)CC1	-5.4	-5.1	4.7	4.7
CCc1ccc2nc(NC(=O)c3ccc4c(=O)[nH]c(CN5CCOCC5)nc4c3)sc2c1	-5.5	28.4*	-28.1	-9.1
CCOC(=O)CSC(C)C(=O)Nc1nnc(C(C)C)s1 (centres undefined)	-5.7	.	.	64.1*
O=C(CSc1nc2ccccc2c(=O)[nH]1)N1CCN(S(=O)(=O)c2ccccc2)CC1	-21.7	-6.1	2.5	-8.6
COCCCNC(=O)/C=C/c1ccc(Cl)cc1	-19.4	10.8	-7.8	-8.0
CCOc1ccc(OCC)c(NC(=O)CN(c2ccc(C)cc2)S(=O)(=O)c2c(C)noc2C)c1	1.6	0.2	-0.8	-1.7
Cc1ccc(S(=O)(=O)N2CCOCC2)cc1C(=O)NCc1cn2ccsc2n1	-1.0	5.7	-2.5	-16.0
O=c1cc(NC2CCCCC2)c2ccccc2o1	-14.1	1.1	2.3	-8.0
c1ccc(-c2cc(-c3nnc4n3N=C(c3ccc5ccccc5c3)CS4)[nH]n2)cc1	1.9	29.9*	-26.2	-10.2
Nc1nc(SCC(=O)NC2CCCCCC2)[nH]c(=O)c1-c1ccccc1	-16.5	8.5	-11.0	-39.5
Cc1noc(C(=O)N2CC3(C)CC2CC(C)(C)C3)c1Cl (centres undefined)	12.0	.	.	69.8*
Cc1ccc2nc(SCc3nc4c(cnn4-c4ccccc4)c(=O)[nH]3)[nH]c2c1	4.6	1.9	0.5	53.6*
CCN(CC)CCNc1ncnc2c1[nH]c1ccc(OC)cc12	9.3	-1.7	-0.6	5.8
SMILES	PLK1 PBD inh	PTPN22 inh 2	PTPN22 act	PLK1 kinase inh
O=C(O)CCCCCNc1nc(=S)[nH]c2ccccc12	39.0	26.7*	-23.8	-6.1
CCCCOc1ccc(-c2nnn(CC(=O)NCCc3c[nH]c4ccccc34)n2)cc1	-33.2	10.7	-7.8	-6.7
CC(=O)Nc1nonc1NC(C)=O	-32.4	4.8	-5.8	-4.4
CCCCC(C)n1[nH]c(=O)cc1N (centres undefined)	3.9	-10.7	11.9	-4.7
COc1ccccc1C(=O)NCCN1CCN(C(=O)c2ccccc2OC)CC1	5.7	16.9	-13.1	-1.9
O=C1C(=O)N(CCN2CCCCC2)c2ccccc21	-45.0	-5.1	4.8	53.5*
COc1ccc(S(=O)(=O)Cc2ccc(C(=O)N3CCCC3)o2)cc1	18.6	3.7	-5.9	-8.4
Nc1[nH]nc2nc(N3CCOCC3)nc(-c3ccccc3)c12	-7.0	8.9	-8.7	68.0*
CC(=O)c1sc2nc(-c3cccs3)ccc2c1N	-35.8	7.4	-7.1	-12.1
NC(=O)CSc1nc(-c2ccccc2Cl)ns1	-2.9	13.3	-12.3	-8.1
CC1(C)CC(=O)c2cnc(NC(=O)C3CCCC3)nc2C1	-1.3	5.5	-8.7	-5.9
CS/C(N)=N/N=C/c1ccc([N+](=O)[O-])cc1	6.1	11.4	-8.8	-0.9
O=C(Nc1nc(-c2ccccn2)cs1)c1ncc(Cl)c(Cl)c1Cl	-36.1	27.0*	-25.5	-4.2
O=C(c1ccc(Cl)cc1)c1cnc(-c2ccc(Cl)cc2)s1	28.6	41.2*	-40.1	-9.3
CC(C)SCCCOc1ccc(C(C)(C)C)cc1	-28.1	-9.1	8.5	2.9
COc1ccc(S(=O)(=O)Cc2ccc(C(=O)N3CCN(c4ccccc4F)CC3)o2)cc1	-2.6	.	.	63.3*
Cc1cc(C(=O)CSCc2nnc3n(CCC(C)C)c(=O)c4ccccc4n23)c(C)n1C	13.0	-4.1	7.7	-6.9
Cc1nc2ccc(NC(=S)NC(C)C)cc2nc1C	8.3	-4.2	9.9	-11.5
COc1ccc(S(=O)(=O)Cc2ccc(C(=O)N3CCN(c4ccccn4)CC3)o2)cc1	-15.0	.	.	65.8*
Cn1c(=O)c2c(ncn2CC(=O)Nc2ccccc2Sc2ccccc2)n(C)c1=O	-11.1	-11.6	10.8	-9.6
Cc1cc(C(=O)N/N=C/c2cccc([N+](=O)[O-])c2)c(C)o1	-43.1	4.0	-2.3	-4.7
CCOC(=O)N1CCN(C(=O)C2CCN(Cc3nc(-c4ccccc4C)oc3C)CC2)CC1	13.3	.	.	67.8*
CCOc1ccc(N(CC(=O)NC(C)CC)S(=O)(=O)c2c(C)noc2C)cc1 (centres undefined)	18.2	.	.	63.0*
CCn1cc(C(=O)N2CCOCC2)c(=O)c2cc(S(=O)(=O)N(C)C)ccc21	24.5	.	.	69.2*
CCCc1nnc2n1N=C(c1ccc(-c3cc(Cl)ccc3Cl)o1)CS2	-4.8	14.6	-11.2	-12.9
SMILES	PLK1 PBD inh	PTPN22 inh 2	PTPN22 act	PLK1 kinase inh
COCCCNc1ncnc2c1[nH]c1ccccc12	-3.7	33.6*	-31.3	-15.8
O=C(N/N=C/C=C/c1ccccc1)c1cc2c(ccc3ccccc32)o1	10.9	32.3*	-30.8	-8.2
CCOc1ccc(N=C2NC(=O)S/C2=C\c2ccc(Cl)cc2)cc1	13.7	25.8*	-21.7	-11.2
O=C(c1ccccc1)c1cnc(-c2ccc(Cl)cc2)s1	-7.2	3.3	-1.6	-15.1
N#CCCn1cc(C(CC(=O)c2ccc(Br)cc2)C(=O)O)c2ccccc21 (centres undefined)	-9.7	.	.	55.9*
COc1ccc(NC(=S)NNC(=O)Cn2nc([N+](=O)[O-])cc2C)cc1	-2.5	-2.2	7.8	-5.4
O=C(c1c(F)cccc1F)N(Cc1ccccn1)C1CC1	-3.3	-9.0	12.2	-20.1
CSC1=C(C#N)C(c2ccc(C(C)C)cc2)CC(=O)N1 (centres undefined)	2.5	.	.	66.1*
Cc1cccc(N(C(=O)Nc2ccccc2)C2=NCC(C)S2)c1 (centres undefined)	-11.2	.	.	67.0*
CN1CCN(c2nc(-c3ccncc3)nc3ccccc23)CC1	17.3	8.3	-11.2	53.1*
COc1ccc(S(=O)(=O)Cc2ccc(C(=O)NCc3ccccn3)o2)cc1	3.4	.	.	68.3*
Cc1c(NC(=O)C(C)OC(=O)[C@@H](NC(=O)c2ccccc2)C(C)C)c(=O)n(-c2ccccc2)n1C (some centres undefined)	-31.5	5.3	-8.5	-7.3

Screens from PubChem.
